In the supplement of paper PMC6555819:

Experiments:
Assay in all cases: PBM binding z-score (relative to random genomic background probes); higher = stronger binding; sequences stand for … in GC…GCGATTGACAGCGTAGAATGAAGG
[1] = test system: RARb homodimer (NR concentration 270 nM)
Method in brief: (§1)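 Ligand-free nuclear receptor dimers were bound for 1 h to custom Agilent 4×180K protein-binding microarrays. Detection used antibodies against each partner (one per run). Binding z-scores rest on regression-normalized fluorescence, with random background probes as the reference.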

[2] = test system: RARg:RXRa (NR concentration 270 nM, RXRa partner concentration 90 nM)
Method in brief: as §1

[3] = test system: RARg homodimer (NR concentration 270 nM)
Method in brief: as §1

[4] = test system: RXRa DBDmut IVT, anti-RXR (DBD mutation: RXRa K156A/R161A, NR concentration 90 nM)
Method in brief: as §1

[5] = test system: RXRa homodimer (NR concentration 180 nM)
Method in brief: as §1

[6] = test system: THRa:RXRa (NR concentration 90 nM, RXRa partner concentration 90 nM)
Method in brief: as §1

[7] = test system: THRa homodimer (NR concentration 90 nM)
Method in brief: as §1

[8] = test system: VDR homodimer (NR concentration 270 nM)
Method in brief: as §1

Row | Sequence | PBM binding z-score [1] | PBM binding z-score [2] | PBM binding z-score [3] | PBM binding z-score [4] | PBM binding z-score [5] | PBM binding z-score [6] | PBM binding z-score [7] | PBM binding z-score [8]
1 | GATAGCAGGCCATTTGGGTCACTCAATGACGGGC | 1.92 | 1.22 | 1.5 | 0.215 | 0.841 | 1.87 | 0.437 | 0.542
2 | AGAATGAGGTTATACGTAGATCAGGGATGAAAGT | 1.04 | 1.74 | 1.27 | 1.92 | 2.47 | 2.23 | 0.607 | 0.865
3 | ATACCAAGGTGATCTTGAGGTCGTTGATACTAAC | 1.9 | 2.62 | 1.12 | 1.19 | 2.04 | 3.66 | 2.9 | 3.21
4 | TCTTGTAGATCAATAGAGGTTAAGTAAGTGCGCT | 1.37 | 0.902 | 0.6 | 0.824 | 1.49 | 3.1 | -0.295 | 0.563
5 | CGTCCAAGGTCAAGGGTCAGTGAAGAGATGACGG | 5.05 | 7.4 | 7.41 | 3.29 | 8.75 | 4.58 | 2.82 | 3.3
6 | CCTTACGGGGCACTCCAGGTTATAGCATCGGAGT | 0.528 | 0.714 | 0.823 | -0.513 | 0.523 | 3.58 | -0.229 | 0.0884
7 | GCGACTGGGGAAAAGCAGGTTACCATAAGGTTGG | 0.416 | -0.0185 | -0.445 | -0.805 | 0.275 | 1.25 | 0.0418 | -0.6
8 | GGTACGAGGGCAAGTTGATAGCAGAGTTTGATGG | 1.72 | 1.74 | 2.47 | 2.31 | 0.941 | 1.39 | 0.219 | 2.1
9 | TAGCCTGGGTCATGGGCCAGTATACCACGCGAAC | 2.24 | 3.99 | 3.38 | -1.06 | 3.73 | 2.39 | -0.0617 | -0.187
10 | TAGCCTCGGTCAGATCGGGCCAGTATACGCTATA | 0.82 | 0.738 | 1.98 | -1.02 | -0.0826 | 2.41 | -1.11 | -1.63
11 | TCTAGCAGGCCAGAGGGTCACTCACGAGGTACGG | 2.69 | 2.68 | 2.14 | 0.0334 | 2.44 | 1.61 | 0.0798 | 0.852
12 | TGAATGAGGTTATAAGATCAGGCAACGTTGCAAA | 0.151 | 1.57 | 0.908 | 0.405 | 2.11 | 1.85 | 0.127 | 0.105
13 | CGAACTATGTCAGAACAGGACAGTGAAGGATGAT | 0.293 | 0.443 | 0.879 | -0.123 | 0.167 | 0.953 | -0.106 | 0.0831
14 | TCATATAGGTAAACAGGTTAAAGTCCGTAAGTTA | 1.19 | 1.04 | 0.666 | 1.85 | 1.62 | 1.26 | 0.613 | 1.01
15 | CCACACAGGTGAAAGGTAACTCAGTCTGGTACGC | 1.05 | 1.5 | 0.76 | 0.262 | 2.32 | 1.06 | 0.165 | -0.208
16 | TCATATACGTAAATGCTAGGTGAAAGTCCGATCT | 0.562 | 0.251 | 0.209 | 1.77 | 0.598 | 0.97 | 0.696 | 0.147
17 | CGTCCAAGGTCCGCAGGTCAGTGAAAGCGACGTG | 2.24 | 1.06 | 1.49 | 0.0611 | 0.267 | 1.04 | 0.0358 | -0.00185
18 | AGAACGAGGGCAATGAGTAGATAGCACGGGTGGC | 0.9 | 1.33 | 1.4 | 1.67 | 1.14 | 0.671 | -0.3 | 0.678
19 | CCTCGAAGGACAACAGGAGGTCAGAGCTGCCAGA | 3.42 | 3.4 | 3.28 | 0.237 | 1.89 | 2.58 | 0.731 | 0.641
20 | AGAATGAGGTTATACGTAGATCAGTGAAGAAAGT | 0.6 | 1.71 | 1.14 | 1.92 | 2.12 | 1.99 | 0.44 | 0.703
21 | AGTACAGGGTCATCGTAGGCCAGAGTACGCACAG | 3.81 | 5.65 | 5.22 | 3.47 | 6.42 | 4.59 | 1.57 | 3.92
22 | GCCACTGGGGCATCAGCAGGTTACCATAACTTAA | 0.865 | 0.714 | 0.439 | -0.45 | 0.212 | 0.803 | -0.0926 | -0.602
23 | TCATATAGGTGAATGCTAGGTGAAAGTCCGATCT | 0.945 | 1.54 | 0.61 | 1.39 | 0.992 | 2.06 | 0.5 | -0.483
24 | ATCGAAAGGTCGAAGTTGAGTATACCCACCCGAA | 2.55 | 4.07 | 3.83 | 1.9 | 4.79 | 2.01 | -0.00538 | 1.02
25 | CGAACTAGGTCCGAACAGGACAGTGAAGGATGAT | -0.462 | -0.22 | 0.235 | 0.44 | -0.527 | 0.105 | -0.912 | -0.155
26 | GGAACGAGGCCAAAGTTGATAGCATCTGTCGACG | 0.373 | 0.787 | 0.688 | 0.917 | 0.814 | 0.667 | -0.899 | -0.181
27 | TCTCGGAGGACACGAAAGGTCAGAGATCGACATC | 4.63 | 5.05 | 5.73 | 1.17 | 4.6 | 3.87 | 1.53 | 1.12
28 | TCTGCTAGGTCAGTTGGTCCGCTAACGAGCTGCC | 2.05 | 1.98 | 2.93 | 0.518 | 0.727 | 0.962 | -0.188 | -0.485
